Source: PubChem
Wee1 degr inh – human Wee1 degradation inhibition, primary screen. P30291. 220,000 tested, 1.2% active. reporter increase, % at 5 µM. HeLa Luc-Wee1K328M stability, luciferase luminescence; 100% = proteasome inhibitor MG132 effect;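 active = activation above the mean of all tested compounds plus 3 SD, set per screening run, cut at about 8.8% in these data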;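 note: cells exposed to compound for 20 h before luminescence read; 0% = DMSO alone and 100% = MG132 at 30 µM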
Target sequence (P30291 whole entry K328M): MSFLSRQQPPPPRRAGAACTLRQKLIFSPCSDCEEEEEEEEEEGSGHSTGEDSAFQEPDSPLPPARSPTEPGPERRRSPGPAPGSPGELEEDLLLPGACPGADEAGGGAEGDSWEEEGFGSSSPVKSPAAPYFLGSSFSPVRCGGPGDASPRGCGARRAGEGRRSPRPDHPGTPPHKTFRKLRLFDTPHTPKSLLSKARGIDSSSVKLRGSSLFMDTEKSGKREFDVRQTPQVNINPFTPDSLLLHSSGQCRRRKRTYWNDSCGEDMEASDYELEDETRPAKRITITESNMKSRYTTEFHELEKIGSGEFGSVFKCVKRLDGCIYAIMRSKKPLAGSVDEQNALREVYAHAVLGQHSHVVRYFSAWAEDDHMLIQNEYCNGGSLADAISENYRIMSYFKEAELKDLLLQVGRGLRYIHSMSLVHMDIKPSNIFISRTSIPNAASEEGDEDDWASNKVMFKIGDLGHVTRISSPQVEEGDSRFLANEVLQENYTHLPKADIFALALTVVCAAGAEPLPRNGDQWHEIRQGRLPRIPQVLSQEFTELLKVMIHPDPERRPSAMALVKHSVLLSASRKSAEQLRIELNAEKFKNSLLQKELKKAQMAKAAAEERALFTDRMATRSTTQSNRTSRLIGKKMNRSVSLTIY
DAX1 inh-1 – inhibits human nuclear receptor DAX1; P51843; inhibition, % at 6.75 µM; HEK293 Gal4-DAX1 luciferase reporter, luminescence; 340,000 tested, 0.99% active;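 active = inhibition above the mean over all tested compounds plus 3 SD, cut at about 4.2% in these data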;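 note: 0% = DAX1-transfected cells with DMSO and 100% = empty-vector control cells with DMSO; inhibition shows as a rise in luminescence from relieved DAX1 repression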
ssDAF-12 act – S. stercoralis DAF-12 activation, primary screen; HEK293 ssDAF-12/GRIP1 lit1-tk-luc reporter, luminescence; % of 3 µM dafachronic acid response; activation, % at 6.8 µM; 370,000 tested, 1% active; AID 652126;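 active = activation above the mean over all tested compounds plus 3 SD, cut at about 0.9% in these data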;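 note: 0% = DMSO-only wells and 100% = 3 µM delta7-dafachronic acid wells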
hgDAF-12 ag – agonists of H. glycines DAF-12 nuclear receptor | AID 687014 | activation, % at 6.8 µM | HEK293 GAL4-hgDAF12 UAS-luciferase reporter, agonist luminescence; normalized to butyrate control | 370,000 tested, 1.8% active;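 active = activation above a cutoff set at the mean of all screened compounds plus 3 SD, cut at about 10% in these data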;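 note: 0% = DMSO wells and 100% = sodium butyrate wells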
DAX1 inh-2 – inhibitors of DAX1 repression of SF-1 activated StAR promoter | inhibition, % at 6.8 µM | 370,000 tested, 1.1% active | HEK293T StAR-luciferase reporter, SF-1/DAX-1 repression relief | AID 652010;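 active = inhibition above the mean over all tested compounds plus 3 SD, cut at about 3.6% in these data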;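 note: 0% = DAX-1 cells with DMSO and 100% = cells lacking DAX-1 with DMSO; higher inhibition means more luminescence from relief of DAX-1 repression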
hcDAF12 agonist – activators of H. contortus DAF-12 nuclear receptor; HEK293 hcDAF-12 lit1-tk-luc reporter, luminescence; 0% DMSO, 100% Δ7-dafachronic acid; activation, % at 6.8 µM; 370,000 tested, 1.4% active; AID 652067;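 active = activation above the mean of all tested compounds plus 3 SD, cut at about 5.5% in these data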;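 note: 100% = response to 3 µM Δ7-dafachronic acid high control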
Wee1 degr conf – human Wee1 degradation inhibition, confirmation. shares compounds with Wee1 degr inh. HeLa Luc-Wee1K328M degradation, luminescence; vehicle 0%, proteasome-blocked wells 100%. activation, % at 5 µM. 1,100 tested, 4% active. AID 1410; in the data active = activation above about 8.9%
DAX1 conf – confirmation of human DAX1 (NR0B1) inhibitors | shares compounds with DAX1 inh-2 | HEK293T StAR-promoter luciferase reporter, SF-1/DAX-1 repression | inhibition, % at 6.8 µM | 2,400 tested, 87% active;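 active = inhibition above the average of every tested compound plus 3 SD, cut at about 3.8% in these data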;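 note: 0% = DAX-1 cells with DMSO and 100% = no DAX-1 control cells with DMSO; active compounds raise luminescence by relieving repression of the StAR reporter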
SF1 AF2mut Luc – nonselective inhibitor or artifact in SF-1 mutant DAX1 counter-screen | AID 652136 | HEK293 StAR-luciferase, SF-1 AF2 mutant, luminescence | 2,400 tested, 78% active | shares compounds with DAX1 inh-2 | inhibition, % at 6.8 µM;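 active = inhibition above the mean of all tested compounds plus 3 SD, cut at about 3% in these data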;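 note: 0% = DAX-1 transfected cells with DMSO and 100% = cells without DAX-1 with DMSO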
The depositor's hits bear a star; nt = no result given. Most compounds without a hit are left out; they make up all but 4.6% or so of the library.

SMILES	Wee1 degr inh	DAX1 inh-1	ssDAF-12 act	hgDAF-12 ag	DAX1 inh-2	hcDAF12 agonist	Wee1 degr conf	others
COC(=O)[C@@]1(C(C)C)N=C(c2cc(OC)c(OC)c(OC)c2)[C@]2(O1)C(=O)N(Cc1cn(-c3ccccc3)nn1)c1cccc(Cl)c12	nt	nt	-1	-2	-2	-3	nt
c1ccc(Cn2ccc3ccc(-c4ccc5ccn(Cc6cccc(-c7cccs7)c6)c5c4)cc32)cc1	nt	nt	-1	-2	-1	-1	nt
Cc1ccc(-c2csc(-c3c[nH]c4ccccc34)n2)c(C)c1	0	2	0	9	1	1	nt
CN1CCN(C(=O)CN(c2ccccc2)S(=O)(=O)N(C)C)CC1	11*	nt	0	-1	0	0	-1
CCCC(=O)Nc1ccc2c(c1)nc(CN1CCCCC1)n2C	16*	2	-1	2	1	-1	5
O=C(COc1ccc(Cl)cc1Cl)OCn1nnc2ccccc2c1=O	-1	0	-1	-2	0	-1	nt
Cc1cccc(C)c1NC(=O)C1(C)CN(S(C)(=O)=O)CC(=O)N1CC(F)(F)F (configuration not stated)	nt	nt	-1	-2	0	0	nt
CC1CCCCN1CC(=O)NC(=O)NCc1ccccc1 (configuration not stated)	18*	0	0	-4	0	1	5
N/C(=N\OC(=O)c1ccco1)c1ccc(Br)cc1	15*	2	1	10	4.7*	4	1	DAX1 conf=7.2*;SF1 AF2mut Luc=4.4*
COC(=O)C1CN(CC(C)C)CCS(=O)(=O)N1Cc1ccc(Cl)cc1 (configuration not stated)	nt	nt	-2	0	0	-1	nt
O=C(NCCN1CCC(n2c(=O)[nH]c3ccccc32)CC1)c1cccc(F)c1	nt	nt	0	-1	0	-2	nt
O=C(NC(=S)Nc1ccc(O)cc1)C1CCCC1	nt	1	-1	4	0	3	nt
O=C(N/N=C/C1=Cc2ccccc2OC1)c1ccncc1	13*	nt	-1	0	0	1	-1
Cn1c2ccccc2c(=O)c2c(=O)n(-c3ccc(F)cc3)c(-c3cccs3)nc21	0	3	-1	-3	0	-2	nt
N#C/C(C(=O)N1CCOCC1)=C1/SC(Cc2ccccc2Cl)C(=O)N1c1ccccc1 (configuration not stated)	11*	-1	-2	-2	0	0	0
CCOC(=O)c1cc(C)sc1NC(=O)CSC1=NCCS1	nt	0	0	3	-2	-1	nt
Cc1nc(NNC(=O)c2ccc(Cl)cc2Cl)cc(-c2ccccc2)n1	11*	0	-1	-2	0	1	1
COCCNc1nc(Nc2ccc(C#N)cc2)c2sccc2n1	nt	nt	-1	-4	-4	-2	nt
CCN1CCCC1CNCc1ccc(OCc2ccc(Cl)nc2)c(OC)c1 (configuration not stated)	15*	-1	-1	-1	0	0	4
O=C(NCCc1ccccc1)c1c(F)c(F)c(F)c(F)c1F	24*	-1	0	1	1	5	-1
COc1ccc(NC(=O)COC(=O)Cc2ccccc2[N+](=O)[O-])cc1OC	31*	0	-1	2	-1	0	1
Cc1ccc(-c2cn3c(n2)SCC3)cc1	6	3	-1	7	2	2	nt
CCNC(=O)C1(C)CCCN(C(=O)C2(c3ccc(Cl)cc3)CCCC2)C1 (configuration not stated)	nt	nt	-1	-4	0	-2	nt
Oc1cccc2ccc[n+](CC(O)Cn3c4ccccc4c4ccccc43)c12 (configuration not stated)	18*	-1	-2	-2	0	-2	-1
CN(CCc1ccccc1)C(=O)c1cccc(NC(=O)Cc2cccc(NC(=O)C3CCCN(C(=O)c4ccccc4)C3)c2)c1 (configuration not stated)	nt	-2	-1	-2	-1	-1	nt
SMILES	Wee1 degr inh	DAX1 inh-1	ssDAF-12 act	hgDAF-12 ag	DAX1 inh-2	hcDAF12 agonist	Wee1 degr conf	others
Cc1cccc(-n2cc(-c3ccccc3)c3c(NN4CCOCC4)ncnc32)c1	24*	0	-1	-1	0	-1	1
CCSc1nnc(NC(=O)c2cc(C)nc3ccccc23)s1	11*	0	-1	0	-1	0	2
CC1=C(C)CS(=O)N(S(=O)(=O)c2ccccc2)C1 (configuration not stated)	11*	0	-1	0	-1	0	-1
O=C(Cc1cccs1)NCCSc1c(-c2ccc(Cl)cc2)[nH]c2ccccc12	13*	1	-1	-4	0	0	2
O=C(NCc1ccccc1Cl)c1cc2ccccc2oc1=O	nt	1	-1	1	0	0	nt
CN(CC(=O)Nc1cccc(F)c1)C(=O)c1ccc2c(c1)OCCO2	nt	2	0	2	0	-1	nt
Cc1ccccc1Oc1ccc2c(c1)[C@@H]1C[C@H](N(C)C(=O)c3cccnc3)[C@H]([C@H](C)O)C(=O)N1CC2	nt	0	-2	1	0	-1	nt
Cc1ccc2cc(NC(=O)C3(C)CCN3C(C)C)ccc2n1 (configuration not stated)	nt	nt	-1	2	-1	1	nt
Cc1ccccc1-n1cnnc1SCC(=O)Nc1cccnc1Cl	15*	2	-1	-2	0	0	0
CCN(CCC(=O)Nc1cc([N+](=O)[O-])ccc1OC)Cc1ccccc1	13*	0	-2	1	-1	3	3
Cc1cc2c(NC(=O)Nc3ccc(C(C)(C)C)cc3)cccc2nn1	0	1	-1	-2	-1	-1	nt
Cc1cc(C(=O)N2CCCC(N3CCN(c4ccccc4C)CC3)C2)no1 (configuration not stated)	nt	0	-1	-2	0	0	nt
